Measured values published in PubChem BioAssay (NCATS).
Records with an inconclusive call do not appear. Active and inactive are the calls of the source. Unless noted, calls follow the shape of the dose curve; as a rule, active = well fitted activation curve with a large enough effect; inconclusive = small, poorly fitted or top-dose-only effect; inactive = flat fitted curve, though single readings scatter.

Experiment: Confirmation and Secondary Assay for Modulators of Hemoglobin Beta Chain Splicing at IVS2 654 locus (AID 910);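 also: HeLa cells stably carrying EGFP split by mutant beta-globin IVS2-654 intron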
Details: HeLa EGFP-654 splicing reporter, GFP fluorescence, 48 h; series mostly up to 46.1 µM
Procedure, shortened: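 HeLa cells stably expressing EGFP interrupted by β-globin IVS2-654 intron, seeded overnight in Opti-MEM/2% FCS, then treated 2 days at 37 °C. Restored splicing read as total peak GFP intensity per well by laser scanning cytometry (488 nm excitation, 500–520 nm emission); 500 nM antisense PNA as control.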
Also: % of control where 0% means no effect.

outcome, inactive:
Nc1nc2c(ncn2C2CC(O)C(CO)O2)c(=O)[nH]1 (centres undefined)
CNC(=O)Oc1ccc2c(c1)[C@@]1(C)CCN(C)C1N2C (some centres undefined)
C[C@]12CCC3c4ccc(O)cc4CCC3C1CCC2OC(=O)CCC1CCCC1 (some centres undefined)
Nc1ncnc2c1nc(Br)n2C1OC(CO)C(O)C1O (centres undefined)
CC1C(NC(=O)/C(=N/OC(C)(C)C(=O)O)c2csc(N)n2)C(=O)N1S(=O)(=O)O (centres undefined)
Cc1onc(-c2c(Cl)cccc2Cl)c1C(=O)NC1C(=O)N2C1SC(C)(C)C2C(=O)O (centres undefined)
Nc1ncnc2c1[nH]c(=O)n2C1CC(O)C(CO)O1 (centres undefined)
COc1c(-c2coc3cc4c(cc3c2=O)CC(OC(C)=O)C(C)(C)O4)ccc2c1C=CC(C)(C)O2 (centres undefined)
COc1cc(O)c(C(=O)/C=C/c2ccc(O)c(OC)c2)c(OC)c1
NC(N)=N/N=C\c1c(Cl)cccc1Cl
O=C1C=CC(=C(c2ccc(O)cc2)c2ccc(O)cc2)C=C1
CC1CCC2C(C)(C)C3CC12CC[C@]3(C)O (some centres undefined)
CC1O[C@@H](O[C@@H]2C(O)C[C@H](O[C@@H]3C(O)C[C@@H](OC4CC[C@@]5(C)C6CC[C@]7(C)C(C8=CC(=O)OC8)CC[C@@]7(O)C6CC[C@@H]5C4)OC3C)OC2C)CC(O)[C@H]1O (some centres undefined)
C=CCCCCCCCCCCCC(O)CC(O)COC(C)=O (centres undefined) (tested in a mixture with another compound)
CC(=O)c1ccc[nH]1
CSCCC(NC=O)C(=O)NC(CC(C)C)C(=O)NC(Cc1ccccc1)C(=O)O (centres undefined)

Experiment: qHTS Assay for Identification of Small Molecule Agonists for Hypoxia Response Element Signaling Pathway (AID 914; active = well fitted activation curve with a large enough effect in the signal ratio, with a control signal flat, not every such curve was filed as active; the % refers to the signal ratio)
Details: ME-180 (cervical carcinoma) HRE-bla reporter, beta-lactamase ratio, CoCl2, 17 h; stronger effect = higher value
Procedure, shortened: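 qHTS titration; ME-180 HRE-bla cells; EC50 CoCl2 co-treatment, 17 h at 37 degrees Celsius; CCF4 dye, ex 405nm, em 460nm and 530nm; %Activity from ratio; AC50.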

activation, inactive:
C#CCCCO/N=C1/C[C@@H](O)[C@@H](O)[C@@H]2[C@@H]3C(=O)N(C4CCCCC4)C(=O)[C@H]3CC[C@@H]12 -13.1%
COc1ccc(O[C@H]2C=C[C@@H](c3ccccc3)O[C@H]2CO/N=C(/C)CCC(=O)OC[C@@H]2O[C@H](c3ccccc3)C=C[C@@H]2Oc2ccc(OC)cc2)cc1 3.42%
CCc1cc2c(nc1CC)CCN(CC/C(C)=N/O[C@@H](C)c1cn([C@H](CO)Cc3ccccc3)nn1)C2 -4.74%
COc1ccc(COC(=O)N/N=C2/C[C@@H](O)[C@@H](O)[C@@H]3[C@@H]4C(=O)N(c5cccc(Oc6ccccc6)c5)C(=O)[C@H]4CC[C@H]23)cc1 -10.1%

Experiment: Confirmation and Secondary Assay for Modulators of Hemoglobin Beta Chain Splicing at IVS2 705 locus (AID 930);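 also: HeLa cells stably expressing the EGFP-705 splicing reporter; GFP fluorescence per well restored by corrected splicing of the IVS2-705 intron in EGFP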
Details: HeLa EGFP-705 splicing reporter, GFP fluorescence, 48 h; series mostly up to 46.1 µM
Procedure, shortened: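 Secondary splice-site specificity test uses HeLa expressing CMV-driven EGFP interrupted by IVS2-705; cells were treated 2 days at 37C with 500 nM antisense PNA as positive control.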

outcome, inactive:
Nc1nc2c(ncn2C2CC(O)C(CO)O2)c(=O)[nH]1 (centres undefined)
CNC(=O)Oc1ccc2c(c1)[C@@]1(C)CCN(C)C1N2C (some centres undefined)
COc1ccc(/C=C/C(=O)c2cc(O)ccc2O)cc1
COc1cc(OC)c2c(OC)c(-c3ccc4c(c3)OCO4)c(=O)oc2c1
C[C@]12CCC3c4ccc(O)cc4CCC3C1CCC2OC(=O)CCC1CCCC1 (some centres undefined)
Nc1ncnc2c1nc(Br)n2C1OC(CO)C(O)C1O (centres undefined)
CC1C(NC(=O)/C(=N/OC(C)(C)C(=O)O)c2csc(N)n2)C(=O)N1S(=O)(=O)O (centres undefined)
Cc1onc(-c2c(Cl)cccc2Cl)c1C(=O)NC1C(=O)N2C1SC(C)(C)C2C(=O)O (centres undefined)
Nc1ncnc2c1[nH]c(=O)n2C1CC(O)C(CO)O1 (centres undefined)
COc1c2c(cc3occ(-c4ccc5c(c4)OCO5)c(=O)c13)OC(C)(C)C=C2
NC(=O)c1cc[n+](CC2=C(C(=O)O)N3C(=O)C(NC(=O)C(c4ccccc4)S(=O)(=O)[O-])C3SC2)cc1 (centres undefined)
COc1c(-c2coc3cc4c(cc3c2=O)CC(OC(C)=O)C(C)(C)O4)ccc2c1C=CC(C)(C)O2 (centres undefined)
C[C@@]12CCC(OC(=O)c3ccccc3)CC1CCc1ccccc12 (some centres undefined)
COc1cc(O)c(C(=O)/C=C/c2ccc(O)c(OC)c2)c(OC)c1
CC(=O)OCC(=O)[C@@]1(O)CCC2C3CCC4=CC(=O)CC[C@]4(C)C3C(=O)C[C@]21C (some centres undefined)
NC(N)=N/N=C\c1c(Cl)cccc1Cl
O=C1C=CC(=C(c2ccc(O)cc2)c2ccc(O)cc2)C=C1
CC1CCC2C(C)(C)C3CC12CC[C@]3(C)O (some centres undefined)
NC(C(=O)O)C(O)C(=O)O (centres undefined)
CC1(C)C(=O)C=C[C@@]2(C)C1C=C[C@@]1(C)C2CC[C@@]2(C)C(c3ccoc3)OC(=O)C3OC312 (some centres undefined)
C=CC(C1=CC(=O)C(OC)=CC1=O)c1ccc(OC)cc1 (centres undefined)
CC1O[C@@H](O[C@@H]2C(O)C[C@H](O[C@@H]3C(O)C[C@@H](OC4CC[C@@]5(C)C6CC[C@]7(C)C(C8=CC(=O)OC8)CC[C@@]7(O)C6CC[C@@H]5C4)OC3C)OC2C)CC(O)[C@H]1O (some centres undefined)
C=CCCCCCCCCCCCC(O)CC(O)COC(C)=O (centres undefined) (tested in a mixture with another compound)
CC(=O)c1ccc[nH]1
